The values that follow come from PubChem BioAssay (NCATS).

Where “and” joins values, the source holds several entries; their conditions need not be identical. Identical values can stand only once. Results filed as inconclusive are left out. Calls of active or inactive are those of the source. Unless noted, calls follow the shape of the dose curve; as a rule, active = well fitted curve in the direction sought with a large enough effect; inconclusive = small, poorly fitted or top-dose-only effect, or another doubt; inactive = no such curve, though single readings can be large; an effect the other way counts as inactive or inconclusive.

For assay [1], the target named is Arylsulfatase A (Homo sapiens) (UniProt P15289). Description: qHTS screen for enhancers of Arylsulfatase A (ASA1): LOPAC Validation Assay (AID 720538). The procedure, abridged:
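First, ASA-I179S fibroblasts from an MLD patient adhered for 6 hrs. Next, compounds were added for 48h. Then pNCS substrate (0.5mM final) with lysis buffer reacted 14h at room temperature before NaOH stop and fluorescence measurement.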
A general note: Quantitative high-throughput screening tests each substance at several concentrations.

A short description of assay [2]: qHTS for compounds that reverse cellular toxicity of Amyloid beta (A-beta) peptide in yeast: LOPAC Validation Assay (AID 720559).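 Also: plate controls were DMSO for no effect and equimolar ferric chloride plus clioquinol rescue for full effect.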 The method, boiled down:
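Activity is expressed relative to DMSO and an equimolar ferric chloride/clioquinol mix. Compounds were pinned into medium with A-beta-expressing yeast, grown 48 hr at 30 C, then read by absorbance at 600 nm.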

Assay [3] in a line: qHTS for Activators of Parkin Expression: LOPAC Validation Assay (NLuc Reporter) (AID 720572;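 also: 0% = DMSO and 100% = positive control compound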). The method, boiled down: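 Neuronal cells with a Parkin promoter-driven FLuc/NLuc coincidence reporter were treated 24 h at 37 C in 7-point dose response (LOPAC). NLuc luminescence read after FLuc; signals normalized to DMSO and positive control (100%).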
Assay [4] can be described thus: qHTS for Activators of Parkin Expression: LOPAC Validation Assay (FLuc Reporter) (AID 720573;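 also: 0% = DMSO and 100% = positive control compounds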). The procedure, abridged:
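A neuronal cell line harbouring FLuc and NLuc reporters behind the Parkin promoter was exposed to compounds for 24 h. Firefly luciferase signal, measured after 10 min with detection reagent, was scaled to DMSO and positive-control wells.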

In assay [5] the target is T1, Hexokinase-4 (Homo sapiens) + Glucokinase regulatory protein (Homo sapiens) (UniProt P35557+Q14397). Description: qHTS assay for inhibitors of recombinant human GCK-GKRP interaction: Diaphorase-coupled assay (AID 743205). The method, boiled down:
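Inhibitors of the GCK–GKRP complex relieve GKRP suppression of GCK, detected through a G6PDH–diaphorase cascade reducing resazurin. Human GST-GCK and FLAG-GKRP are used at 10 nM with 5 mM glucose and 0.4 mM ATP.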

In assay [6] the target is T1, Hexokinase-4 (Homo sapiens) + Glucokinase regulatory protein (Homo sapiens). The assay is described as follows: qHTS assay for inhibitors of recombinant human GCK-GKRP interaction: ADP-Glo assay (AID 743206).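 Also: plate controls were DMSO plus enzyme for no effect and no enzyme for full effect.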 The procedure, abridged: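 GST-GCK and FLAG-GKRP (15 nM each in the dispensed mix, with 2 uM S6P) react with 0.4 mM ATP and 5 mM glucose (final) in Hepes pH 7.6 for 60 min at room temperature. ADP is measured by ADP-Glo luminescence.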

Assay [7] shares this target. The assay is described as follows: qHTS assay for inhibitors of recombinant human GCK-GKRP interaction: HTRF assay (AID 743207).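 Also: 0% = DMSO with GCK present and -100% = DMSO wells lacking GCK.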 The method, boiled down: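 Steps: dispense GCK–GKRP complex (5 nM each, GST- and FLAG-tagged) with 2 uM S6P; pin in compounds; add XL665/Eu-cryptate-labelled antibodies; incubate 60 min at room temperature; read time-resolved FRET at 665 and 615 nm.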

Assay [8] can be described thus: qHTS Assay for Identifying Gametocytocidal Compounds (AID 743244). Also: potency is read from the fitted curve at half-maximal effect.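 As to max response: % is scaled to controls: 0 for no effect and ±100 for the full control effect; actives lower the fluorescent signal which means gametocytes are killed.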 Conditions: P. falciparum 3D7 stage III-V gametocytes, alamarBlue, 72 h; max response: stronger effect = lower value. The method, boiled down:
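Viability read-out was resazurin reduction (alamarBlue, 24 h) measured at Ex 525/Em 598 nm. Beforehand, late-stage (III-V) 3D7 P. falciparum gametocytes at 20,000 cells/well were incubated with compound 72 h at 37C under 5% CO2.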

The nature of assay [9]: qHTS profiling of the MIPE4 collection as inhibitors of Plasmodium falciparum (3D7) proliferation (AID 743344; call rule not given here;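 also: scaled between DMSO vehicle wells and 0.29 µM artemisinin as full inhibition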). The following applies: P. falciparum 3D7 in erythrocytes, SYBR Green DNA fluorescence, 72 h; at 28.5 µM (top of the series) unless noted. The method, boiled down: (§1)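 Erythrocytes infected with P. falciparum (0.3% parasitemia, 2.5% hematocrit) incubated with compounds 72 h at 37 C, 5% CO2. Lysis with saponin/Triton buffer containing SYBR Green I, overnight at room temperature in the dark; DNA fluorescence (485/535 nm) normalised to 0.29 uM artemisinin and DMSO.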

Assay [10] can be described thus: qHTS assay for small molecule agonists of the antioxidant response element (ARE) signaling pathway measured by Nrf2-dependant transcriptional activity (AID 720636; active = well fitted curve in the direction sought with a large enough effect in the repeat runs; an effect the other way counts as inactive or inconclusive; also: potency is read from the fitted curve at half-maximal effect). The procedure, abridged:
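We exposed ARE-luc HepG2 cells, seeded in assay medium with 1% dialyzed FBS and allowed 6 hr to adhere, to test compounds overnight (16 hr, 37 C) before measuring luciferase with ONE-Glo.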

The nature of assay [11]: qHTS assay for cell viability of the p53RE-bla HCT-116 cell line (AID 743292). Also: % is scaled to controls: 0 for no effect and ±100 for the full control effect; nearly all actives have a fitted effect of over 55% in size. The method, boiled down: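 In this qHTS counter-screen, metabolically competent p53RE-bla HCT-116 cells were counted via their ATP content. Compounds were applied for 16 h at 37 C and luciferase-coupled luminescence was measured.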
A short description of assay [12]: qHTS profiling for inhibitors of Plasmodium falciparum (3D7) proliferation (AID 743322; call rule not given here;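 also: infected erythrocytes exposed to compound for 72 h before lysis; 100% = DMSO vehicle wells and 0% = 0.29 µM artemisinin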). Conditions: P. falciparum 3D7 proliferation; at 28.7 µM (top of the series) unless noted. The procedure, abridged:
as §1

T1 sequence (P35557 whole entry, looked up): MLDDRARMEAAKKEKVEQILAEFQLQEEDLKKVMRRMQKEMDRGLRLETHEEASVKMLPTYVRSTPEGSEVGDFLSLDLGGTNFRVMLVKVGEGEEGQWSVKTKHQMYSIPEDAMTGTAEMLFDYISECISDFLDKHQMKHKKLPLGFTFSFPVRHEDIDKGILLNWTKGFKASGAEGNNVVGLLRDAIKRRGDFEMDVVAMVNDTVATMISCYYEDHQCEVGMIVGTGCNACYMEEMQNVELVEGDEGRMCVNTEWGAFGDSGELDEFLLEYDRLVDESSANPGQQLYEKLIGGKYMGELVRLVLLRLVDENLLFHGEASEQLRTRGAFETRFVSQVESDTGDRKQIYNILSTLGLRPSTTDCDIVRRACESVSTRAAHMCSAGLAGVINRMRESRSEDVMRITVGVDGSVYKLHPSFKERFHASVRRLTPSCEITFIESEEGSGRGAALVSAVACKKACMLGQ
T1 sequence (Q14397 whole entry, looked up): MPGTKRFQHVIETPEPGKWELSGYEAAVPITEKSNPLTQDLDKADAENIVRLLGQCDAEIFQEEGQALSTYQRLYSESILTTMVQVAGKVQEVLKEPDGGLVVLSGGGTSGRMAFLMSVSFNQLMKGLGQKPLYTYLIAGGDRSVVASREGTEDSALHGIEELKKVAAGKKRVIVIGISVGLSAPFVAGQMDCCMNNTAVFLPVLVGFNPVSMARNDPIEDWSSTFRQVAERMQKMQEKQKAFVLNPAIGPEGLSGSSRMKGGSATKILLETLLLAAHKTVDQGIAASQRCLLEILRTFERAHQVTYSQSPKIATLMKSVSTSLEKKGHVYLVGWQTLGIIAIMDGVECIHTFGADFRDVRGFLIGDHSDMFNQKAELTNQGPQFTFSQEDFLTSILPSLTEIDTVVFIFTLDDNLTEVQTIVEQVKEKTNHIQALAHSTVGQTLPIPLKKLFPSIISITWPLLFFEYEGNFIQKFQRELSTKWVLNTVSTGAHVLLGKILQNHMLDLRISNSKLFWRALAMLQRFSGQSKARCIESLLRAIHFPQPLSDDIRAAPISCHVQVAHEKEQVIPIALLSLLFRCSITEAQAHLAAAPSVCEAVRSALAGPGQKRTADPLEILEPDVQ
Arylsulfatase A (Homo sapiens), sequence (P15289 whole entry, looked up): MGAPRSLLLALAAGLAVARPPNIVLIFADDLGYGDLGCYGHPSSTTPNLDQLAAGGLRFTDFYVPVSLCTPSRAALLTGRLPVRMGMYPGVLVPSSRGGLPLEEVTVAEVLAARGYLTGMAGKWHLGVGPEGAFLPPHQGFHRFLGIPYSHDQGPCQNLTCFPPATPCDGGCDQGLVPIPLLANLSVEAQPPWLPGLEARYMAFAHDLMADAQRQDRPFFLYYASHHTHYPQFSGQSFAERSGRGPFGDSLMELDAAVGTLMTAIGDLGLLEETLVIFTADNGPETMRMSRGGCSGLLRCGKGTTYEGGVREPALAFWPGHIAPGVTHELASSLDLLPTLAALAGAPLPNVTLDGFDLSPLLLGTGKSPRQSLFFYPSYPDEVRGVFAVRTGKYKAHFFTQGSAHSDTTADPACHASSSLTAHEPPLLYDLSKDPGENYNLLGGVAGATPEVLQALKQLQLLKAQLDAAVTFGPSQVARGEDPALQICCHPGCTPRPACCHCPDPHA

On to `NCCCCNCCCN`, for which the Potency entry in [1] and in assay [4] was “inactive” in each case. For the same molecule, the outcome in assay [2], in [3], in assay [5], in [6] and in assay [7] was inactive. Besides, the max response in assay [8] was 11.2% (inactive). This molecule returned a parasite growth, % of DMSO control in [9] of 161%.
Take `O=C(OC1C[C@H]2CC[C@@H](C1)[N+]21CCCC1)C(O)(c1ccccc1)c1ccccc1` (stereo not given in full): in assay [8], the max response is -10.3% (inactive).
As to `O=C1c2c(O)cc(O)cc2OC(c2ccc(O)c(O)c2)C1O` (stereo not given), the molecule was classed as inactive in assay [2], in assay [3], in [5], in [6] and in [7]. The Potency entry in [4] was “inactive”. In addition, the max response in assay [8] was -8.7% (inactive). In addition, the parasite growth, % of DMSO control in [9] turned out to be 75.5%.
Turning to `O=c1ccc2ccc(O)c(O)c2o1`, the Potency entry in assay [1] and in assay [4] was “inactive” each time. For the same molecule, the molecule was called inactive in assay [2], in [3], in assay [5], in [6] and in [7]. In addition, in assay [9], the parasite growth, % of DMSO control came out at 169%.
Consider `C=CCc1cc(OC)c(O)c(C(=O)NCCO)c1`, for which the max response in assay [8] was -5.25% (inactive).
On the same count and under the same terms, in the case of `CC1Cc2ccccc2N1NC(=O)c1ccc(Cl)c(S(N)(=O)=O)c1` (stereo not given) it was 1.41% (inactive) and -0.446% (inactive).
With `CC(=O)O[C@H]1C(=O)[C@@]2(C)C([C@H](OC(=O)c3ccccc3)[C@]3(O)C[C@H](OC(=O)[C@H](O)[C@@H](NC(=O)c4ccccc4)c4ccccc4)C(C)=C1C3(C)C)[C@]1(OC(C)=O)CO[C@@H]1C[C@@H]2O` (stereo not given in full), the Potency entry in [1] and in assay [4] was “inactive” throughout. Further, the call in assay [2], in assay [3], in [5], in assay [6] and in assay [7] was inactive. Besides, in assay [9], the parasite growth, % of DMSO control came to 5.85%.
`Cn1c(NCCN(CCO)CCCc2ccc([N+](=O)[O-])cc2)cc(=O)n(C)c1=O`: the max response in assay [8] is 4.58% (inactive). This molecule also gave a parasite growth, % of DMSO control in assay [9] of 5.83%.
As for `Cc1nc2n(c(=O)c1CCN1CCC(c3noc4cc(F)ccc34)CC1)CCCC2`, in [8], the max response is 9.32% (inactive).
As for `CCOC(=O)C1=C[C@@H](OC(CC)CC)[C@H](NC(C)=O)[C@@H](N)C1`, the max response in assay [8] is -3.59% (inactive).
Take `CCN(CC)C(=S)SSC(=S)N(CC)CC`: the Potency result in assay [1] and in assay [11] was “inactive” in each case. In [2], the result was inactive. In addition, the Potency in assay [10] is 27.3 µM (active); in assay [8] it was 3.98 µM (active) and 60.5 nM (active) and 74.3 nM (active). The same molecule returned a remaining parasite growth % (stronger effect = lower value) in [12] of 99.1%. The parasite growth, % of DMSO control in assay [9] was 65.9%.
`COc1cc2nc(N3CCN(C(=O)C4CCCO4)CC3)nc(N)c2cc1OC` (stereo not given): the outcome in [2], in [3], in [5], in [6] and in assay [7] was inactive. The Potency result in assay [4] is “inactive”. Besides, the max response in [8] is -8.17% (inactive) and 12.4% (inactive). The parasite growth, % of DMSO control in assay [9] amounted to 30.8%.
With `COc1cc2c(cc1OC)C1CC(=O)C(CC(C)C)CN1CC2` (stereo not given), the outcome in [2], in assay [3], in assay [5], in assay [6] and in assay [7] was inactive. In addition, the Potency entry in assay [4] is “inactive”. In addition, in assay [8], the max response was 30.1% (inactive). For the same molecule, the parasite growth, % of DMSO control in [9] is 82.2%.
With `O=C1c2ccccc2-c2n[nH]c3cccc1c23`, the Potency entry in assay [1] is “inactive”. Moreover, the outcome in [2], in [5], in assay [6] and in assay [7] was inactive. Also, the max response in assay [8] is -3.57% (inactive) and 13.7% (inactive). The parasite growth, % of DMSO control in assay [9] was found to be 62.9%.
